The values below come from PubChem BioAssay (NCI).

Common to all, as to assay: NCI-60 one-dose screen, 48 h (100 = growth as untreated, 0 = no growth, -100 = all killed)
Holding throughout (conditions): 10 µM unless noted

Experiment [1] has as its system HCT-15 colon.
Experiment [2] relates to HT29 colon.
In experiment [3] the test system is SNB-75 CNS.
Experiment [4] concerns SNB-19 CNS.
The test system of experiment [5] is U251 CNS.
The subject of experiment [6] is PC-3 prostate.
Experiment [7] relates to SK-MEL-5 melanoma.
In experiment [8] the test system is UACC-62 melanoma.
Experiment [9] concerns LOX IMVI melanoma.
In experiment [10] the test system is SK-MEL-28 melanoma.
For experiment [11], the system named is SK-MEL-2 melanoma.
Experiment [12] deals with SN12C renal.
Experiment [13] relates to UO-31 renal.
The subject of experiment [14] is TK-10 renal.
For experiment [15], the system named is ACHN renal.
For experiment [16], the system named is CAKI-1 renal.
Experiment [17] concerns A498 renal.
The test system of experiment [18] is CCRF-CEM leukemia.
The subject of experiment [19] is MOLT-4 leukemia.
Experiment [20] has as its system EKVX NSCLC.

“And” between values parts separate entries of the source, which are not always exact repeats. Equal values may be shown once. The panel holds about 83,000 compounds, 20% with a hit somewhere; the sample as a whole holds those more often.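 Growth was measured after 48 h exposure to one concentration of compound in 96-well plates. Values under 10 count as active.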 The source made the active and inactive calls.

On to `Cc1cc(N2CCCCC2)nc(NCc2cc(Nc3ccnc4cc(Cl)ccc34)ccc2F)n1`, for which the growth in [1] was -55.1% (active); in experiment [2] it was -58.4% (active); in experiment [3], -37.1% (active); in experiment [4], 40.9% (inactive); in [5], -90.9% (active); in experiment [6] it was 17.4% (inactive). Moreover, the growth in experiment [7] was -96.3% (active); in [8], -80.7% (active); in experiment [9], -79.2% (active); in experiment [10], -73.8% (active); in experiment [11] it was -42.7% (active); in experiment [12], -71% (active). Also, the growth in [13] was -46.9% (active); in experiment [14], -21.5% (active); in experiment [15], -82% (active); in experiment [16] it was 19.1% (inactive); in [17] it was -17.3% (active); in experiment [18], -19.2% (active). In experiment [19], the growth is -24.8% (active).
With `O=C1C(N2CCOCC2)=C(I)C(=O)c2ncccc21`, the growth is 67.1% (inactive) in experiment [1]; 102% (inactive) in experiment [2]; 66.3% (inactive) in experiment [3]; 73% (inactive) in [4]; 61.9% (inactive) in experiment [5]; 79.4% (inactive) in experiment [6]. For the same compound, the growth in experiment [7] is 89.4% (inactive); in experiment [8] it was 69.5% (inactive); in experiment [9], 43.4% (inactive); in experiment [10] it was 96.6% (inactive); in experiment [11] it was 91.1% (inactive); in experiment [20], 89.3% (inactive). The growth in experiment [12] was 60.6% (inactive); in experiment [13], 54.3% (inactive); in experiment [14], 111% (inactive); in experiment [16] it was 76.1% (inactive); in experiment [17], 102% (inactive); in experiment [18] it was 62.4% (inactive). In [19], the growth is 50.5% (inactive).
For the compound `NC(=O)c1c(NC(=O)/C=C/c2cccs2)sc2c1CCC(=O)C2`, the growth in experiment [1] is 13.1% (inactive); in [2] it was 15.8% (inactive); in experiment [3], 56.5% (inactive); in experiment [4], 64.5% (inactive); in [5], 22.2% (inactive); in experiment [6], 13.4% (inactive). The growth in experiment [7] was 24.4% (inactive); in [8], 16.9% (inactive); in experiment [9], 18.4% (inactive); in experiment [10], 41.8% (inactive); in experiment [11], 49.7% (inactive); in experiment [12], 23.1% (inactive). For the same compound, the growth was 5.7% (active) in experiment [13]; 43.9% (inactive) in [14]; 5.27% (active) in experiment [15]; 14.2% (inactive) in experiment [16]; 115% (inactive) in experiment [17]; 10.5% (inactive) in experiment [18]. The growth in [19] is 21.8% (inactive).
Consider `CN(C)c1ccc2nc3ccc(=O)cc-3sc2c1`, for which the growth is 36.2% (inactive) and 37.2% (inactive) in [1]; 39.9% (inactive) and 40.7% (inactive) in [2]; 94.9% (inactive) and 36.7% (inactive) in experiment [3]; 55.8% (inactive) and 45.9% (inactive) in experiment [4]; 21.2% (inactive) and 33.3% (inactive) in experiment [5]; 29.7% (inactive) and 33% (inactive) in [6]. Further, the growth in experiment [7] is -94.8% (active) and -89.9% (active); in experiment [8] it was 32.5% (inactive) and 32.9% (inactive); in experiment [9] it was 5.56% (active) and 5.52% (active); in [10] it was 77.6% (inactive) and 63% (inactive); in [11] it was 13.8% (inactive) and 35.6% (inactive); in experiment [12] it was 41.9% (inactive) and 34.5% (inactive). The growth in experiment [13] was 14.8% (inactive) and 31.4% (inactive); in experiment [14], 60.9% (inactive) and 67.4% (inactive); in experiment [15], 20% (inactive) and 21.7% (inactive); in [16] it was 34.1% (inactive) and 22.3% (inactive); in experiment [17], 85.7% (inactive); in [18], 13% (inactive) and 20.1% (inactive). The growth in experiment [19] was -18.7% (active) and 20.2% (inactive).
On to `COc1ccc(C(CC(=O)c2ccc3c(c2)OCO3)C(=O)O)cc1OC` (stereo not drawn), for which the growth was 122% (inactive) and 109% (inactive) in experiment [1]; 103% (inactive) and 96.3% (inactive) in experiment [2]; 110% (inactive) and 88.3% (inactive) in experiment [3]; 110% (inactive) and 97.6% (inactive) in experiment [4]; 102% (inactive) in [5]; 87.4% (inactive) and 105% (inactive) in experiment [6]. Moreover, the growth in experiment [7] is 108% (inactive) and 102% (inactive); in experiment [8], 111% (inactive) and 112% (inactive); in experiment [9], 95.6% (inactive) and 98.4% (inactive); in [10], 122% (inactive) and 106% (inactive); in [11] it was 114% (inactive) and 87.8% (inactive); in [20], 99.9% (inactive). The growth in experiment [12] was 98% (inactive) and 102% (inactive); in [13] it was 113% (inactive) and 83.3% (inactive); in [14], 109% (inactive) and 108% (inactive); in experiment [16], 91.4% (inactive) and 95.3% (inactive); in [17] it was 104% (inactive) and 106% (inactive); in experiment [18] it was 96% (inactive) and 97.5% (inactive). In experiment [19], the growth is 108% (inactive) and 96.1% (inactive).
Regarding `CCCCC1=C(Br)C(=O)c2nc(C)ccc2C1=O`, the growth in experiment [1] was 95.5% (inactive); in experiment [2], 107% (inactive); in [3] it was 84.4% (inactive); in [4], 92.5% (inactive); in experiment [5], 89.6% (inactive); in [6], 80.3% (inactive). For the same compound, the growth in experiment [7] is 92.6% (inactive); in experiment [8], 84.9% (inactive); in experiment [9], 89.1% (inactive); in experiment [10] it was 105% (inactive); in experiment [11], 109% (inactive); in [20], 92.7% (inactive). Further, the growth was 91.6% (inactive) in [12]; 70.8% (inactive) in experiment [13]; 115% (inactive) in experiment [14]; 85.9% (inactive) in experiment [16]; 93.8% (inactive) in experiment [17]; 30.9% (inactive) in experiment [18]. Besides, the growth in experiment [19] is 21.3% (inactive).
In the case of `COc1cc2ncnc(Nc3ccc(F)c(Cl)c3)c2cc1OCC(=O)N1CCCCC1`, the growth in experiment [1] was 86.1% (inactive); in [2], 77.1% (inactive); in experiment [3] it was 87.7% (inactive); in [4], 91.8% (inactive); in [5], 96.9% (inactive); in experiment [6], 84.6% (inactive). Moreover, the growth in experiment [7] is 90.4% (inactive); in experiment [8], 91.7% (inactive); in experiment [9] it was 87.4% (inactive); in [10], 99.2% (inactive); in experiment [11], 88.1% (inactive); in [12], 76.4% (inactive). The growth was 43.5% (inactive) in [13]; 23.9% (inactive) in experiment [14]; 32.2% (inactive) in [15]; 44.5% (inactive) in experiment [16]; 43.5% (inactive) in experiment [17]; 94.2% (inactive) in experiment [18]. The growth in [19] is 73.8% (inactive).
